Assay results published in PubChem BioAssay AID894 (National Center for Advancing Translational Sciences (NCATS), 2007).
Out of some 150,000 compounds screened, about 6,500 (4.3%) were called active. Another 12% or so got no clear call; they are omitted. The entries come from a sample that favours actives as a whole. Values without a mark were called inactive. The call rests on the fitted dose curve; in most records, active means well fitted inhibition curve with a large enough effect (not every such curve was filed as active); inconclusive means small, poorly fitted or top-dose-only effect, or another doubt; inactive means no such curve, though single readings can be large or run the other way.
On the % scale 0 is the no-effect control and ±100 the full control effect; potency means the concentration at half of the fitted maximal effect.

Each molecule was assayed against 15-hydroxyprostaglandin dehydrogenase [NAD(+)] (Homo sapiens) (UniProt P15428) (assay: qHTS Assay for Inhibitors of HPGD (15-Hydroxyprostaglandin Dehydrogenase)). Settings: purified HPGD, NADH fluorescence kinetic, PGE2 substrate; activity change, negative = inhibition: active compounds read low.
15-hydroxyprostaglandin dehydrogenase [NAD(+)] (Homo sapiens), sequence (P15428 whole entry, looked up): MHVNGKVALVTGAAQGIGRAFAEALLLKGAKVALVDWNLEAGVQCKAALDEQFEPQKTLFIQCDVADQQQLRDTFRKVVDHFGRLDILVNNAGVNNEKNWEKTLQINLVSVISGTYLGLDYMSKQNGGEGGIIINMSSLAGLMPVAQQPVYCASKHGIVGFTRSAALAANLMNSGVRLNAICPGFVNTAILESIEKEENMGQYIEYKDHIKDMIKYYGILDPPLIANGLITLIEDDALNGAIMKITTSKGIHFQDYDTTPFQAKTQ
Outline: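 20 nM HPGD preincubated 15 min at room temperature with compound in 50 mM Tris-HCl pH 8, 0.01% Tween 20. Started with 1 mM NAD+ and 30 uM prostaglandin E2; NADH fluorescence (360/450 nm) read 5 times over 30-s intervals, last minus first.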
Molecule COc1cc(OC)cc(-c2nc3nc(C)c(CCC(=O)NCc4ccco4)c(C)n3n2)c1 has an activity change, negative = inhibition of -10.9%. Work on CC1CCCCN1S(=O)(=O)c1ccc(S(=O)(=O)N(CC(=O)Nc2ccccc2)Cc2cccs2)cc1 (stereo not given) yielded an activity change, negative = inhibition of -10.3%. Cc1ccc(-c2n[nH]c(=S)n2/N=C/c2cc3c(cc2[N+](=O)[O-])OCO3)cc1 was tested, and the Potency was 1.58 µM (active). COc1ccc(-c2nc3c(c4c2C[C@H](c2ccccc2)OC4)CN(C(=O)C2CC2)CC3)c(C)c1 was tested, and the activity change, negative = inhibition was -7.07%. CCC(C(=O)OCC(=O)Nc1ccc(C(=O)Nc2ccc(OC)cc2)cc1)c1ccccc1 (stereo not given) showed an activity change, negative = inhibition of -12.4%. With Cc1ccc(NC(=S)NCc2ccccc2Cl)c(C)c1 the activity change, negative = inhibition was -27.2%. With Cc1ccc(C(=O)CNc2ccc(F)cc2)cc1 the activity change, negative = inhibition was -25.3%. With O=C(O)c1ccc(/C=N/NC(=O)c2ccc(Br)cc2)cc1 the activity change, negative = inhibition was -2.06%. Cn1cc(CCC(=O)NCc2ccc3c(c2)OCO3)c2ccccc21 showed an activity change, negative = inhibition of -17.1%. With COC(=O)c1nc2ccccc2s1 the activity change, negative = inhibition was 0.316%. For CC(C)CNC(=O)COC(=O)/C=C/c1ccccc1[N+](=O)[O-], the Potency was 28.2 µM (active). Molecule CCC1C=C(c2ccccc2)C=CN=C1N(CC)CC (stereo not given) has an activity change, negative = inhibition of -4.96%. Molecule CCOC(=O)c1cc2n(c1C)-c1ccccc1C2=O has an activity change, negative = inhibition of -17.5%. For Nc1nc(SCC(=O)NCCN2CCOCC2)nc2sc3c(c12)CCC3, the activity change, negative = inhibition was -10.4%. Cc1ccc(O)c(-c2cc(C(=O)Nc3c(C)n(C)n(-c4ccccc4)c3=O)[nH]n2)c1 was tested, and the Potency was 20 µM (active). CCOc1ccc(OCC)c(NC(=O)C2CCN(S(=O)(=O)c3c(C)noc3C)CC2)c1 showed an activity change, negative = inhibition of -8.5%. CSCCC(NC(=O)COc1ccccc1)C(=O)Nc1ccc(C)cc1 (stereo not given) gave an activity change, negative = inhibition of -0.719%. In the case of Cc1ccc(NN=Nc2nc3c([nH]2)c(=O)n(C)c(=O)n3C)cc1, the Potency is reported as 22.4 µM (active). In the case of Nc1nnc(SCC(=O)Nc2ccc3nc(SCC(=O)Nc4ccccc4)sc3c2)s1, the Potency is reported as 4.47 µM (active). CCCCCCn1c(SCC(=O)c2ccccc2)nc2c1c(=O)[nH]c(=O)n2C was tested, and the activity change, negative = inhibition was -21.9%. In the case of COCCn1c(=O)[nH]c(=O)c2cc(C(=O)c3cc(OC)ccc3O)cnc21, the Potency is reported as 25.1 µM (active). In the case of O=C(CSc1nnc2scc(-c3ccc(F)cc3)n12)NCc1ccco1, the activity change, negative = inhibition is reported as -3.23%. O=C(c1cccc2ccccc12)N1CCN(c2ccccc2F)CC1 was tested, and the activity change, negative = inhibition was -14.2%. CCOC(=O)c1c(NC(=O)CSc2nnc(CN3CCOCC3)n2C)sc2c1CCCC2 showed an activity change, negative = inhibition of -2.63%. In the case of CN(C)S(=O)(=O)c1cc(NC(=O)CN2C(=O)NC3(CCCc4ccccc43)C2=O)ccc1Cl (stereo not given), the activity change, negative = inhibition is reported as -12.7%. COc1cccc(/C=N/NC(=O)c2[nH]nc3c2CCc2ccccc2-3)c1O was tested, and the Potency was 35.5 µM (active). CN(C)/C=C/C(=O)c1ccccc1F showed an activity change, negative = inhibition of -27.4%. With CCc1c(C)sc(NC(=O)c2cccs2)c1C(N)=O the Potency was 8.91 µM (active). For COC(=O)c1cc(C(=O)N(Cc2ccccc2)c2ccccn2)cc([N+](=O)[O-])c1, the activity change, negative = inhibition was -15.3%. O=C(COC(=O)c1cc(-c2cccs2)nn1-c1ccccc1)Nc1cc([N+](=O)[O-])ccc1Cl gave an activity change, negative = inhibition of -0.873%. Work on O=C(NCCCCCCNC(=O)NCc1ccco1)NCc1ccco1 yielded an activity change, negative = inhibition of -9.22%. Molecule COC1=CCC2([N+](=O)[O-])CN(CC(=O)O)CC1([N+](=O)[O-])C2 (stereo not given) has an activity change, negative = inhibition of -5.2%. For O=C(/C=C/c1ccc(Cl)cc1Cl)NCc1ccco1, the Potency was 15.8 µM (active). For Cc1nn(-c2ccccc2)c(Cl)c1C(=O)Nc1ccccc1, the Potency was 14.1 µM (active). Cc1nc2ccccc2n1CC(=O)N/N=C/c1cccs1 was tested, and the activity change, negative = inhibition was -4.95%. Cc1ccc(C(=O)Nc2c(C#N)c(C)c(C)n2Cc2ccccc2)cc1 was tested, and the activity change, negative = inhibition was -7.72%. Molecule O=C(NC(=S)Nc1cc(C(F)(F)F)ccc1N1CCOCC1)c1ccc(-c2cccc(Cl)c2)o1 has an activity change, negative = inhibition of -5.6%. Work on C=CC1=C2C=C(C3CC3)N(CC(C)C)C=C2C(=O)C(C)(OC(=O)c2ccco2)C1=O (stereo not given) yielded an activity change, negative = inhibition of -3.22%. In the case of COc1ccc(-c2nn(-c3ccccc3)cc2/C=N/Nc2ccccn2)cc1OC, the activity change, negative = inhibition is reported as -26.3%. Work on CCc1ccccc1NC(=O)CN(C)C(=O)COc1ccc(C)nc1[N+](=O)[O-] yielded an activity change, negative = inhibition of -2.83%. With COc1cc(NC(=O)c2ccccc2NS(=O)(=O)c2ccc(Cl)s2)cc(OC)c1 the activity change, negative = inhibition was -5.94%. With Cc1nc2nc(SCC(=O)NCc3ccco3)nn2c(C)c1Cc1ccccc1 the Potency was 22.4 µM (active). In the case of COc1ccc(C(=O)Nc2ccc3nc(N4CCCCC4)cc(C)c3c2)cc1OC, the activity change, negative = inhibition is reported as -27.2%. In the case of O=C(CNS(=O)(=O)c1ccc(Br)s1)NCc1ccc2c(c1)OCO2, the activity change, negative = inhibition is reported as -7.58%. In the case of CCN(C(=O)COC(=O)c1c(NC(C)=O)sc(C)c1C)C1CCS(=O)(=O)C1 (stereo not given), the activity change, negative = inhibition is reported as -23.1%. In the case of CSc1c(SCc2ccccc2)cnn(Cc2ccccc2)c1=O, the Potency is reported as 25.1 µM (active). In the case of COc1cccc(/C=N\NC(=O)C2=NNC(=O)C2C)c1O (stereo not given), the activity change, negative = inhibition is reported as -11.9%. Fc1ccc2nc(N3CCCCC3)sc2c1 was tested, and the activity change, negative = inhibition was -12.2%. C=CCN(CC=C)S(=O)(=O)c1ccc(C(=O)Nc2nc3c(s2)CCc2ccccc2-3)cc1 showed an activity change, negative = inhibition of -28.8%. C[C@@]12CCC(=O)C=C1CC[C@H]1C2[C@@H](O)C[C@]2(C)[C@@H]1CC[C@@]2(O)C(=O)COC(=O)C1CCCC1 (stereo not given in full) was tested, and the activity change, negative = inhibition was 2.72%. S=C(NCC1COc2ccccc2O1)Nc1ccc(Br)cc1 (stereo not given) showed an activity change, negative = inhibition of -26.7%. With CC(C)C1=CC2=CC[C@H]3[C@](C)(C(=O)O)CCC[C@]3(C)C2CC1 (stereo not given in full) the activity change, negative = inhibition was -6.95%. For CCC(C)NC(=O)c1ccccc1NC(=O)c1ccccc1N(C)S(C)(=O)=O (stereo not given), the activity change, negative = inhibition was 1.34%. With Cc1ccc(C)c(NC(CC(=O)c2ccccc2)C(=O)OCC(=O)c2cccs2)c1 (stereo not given) the activity change, negative = inhibition was -4.17%. With Cc1ccc(C(=O)CSc2nc3ccccc3c(=O)n2N)o1 the Potency was 25.1 µM (active). Cn1c(SCC(=O)NC2CCCCC2)nnc1-c1cc2ccccc2o1 showed an activity change, negative = inhibition of -3.43%. Cc1ccc(NC(=O)N2CCC(c3nc4c(nnn4Cc4c(F)cccc4Cl)c(=O)[nH]3)CC2)cc1 was tested, and the Potency was 12.6 µM (active). With CC(C)OCCCNC(=O)c1cc(Sc2ccc(F)cc2)nc2ccccc12 the activity change, negative = inhibition was -12.9%. In the case of COc1ccc(-c2csc(NC(=O)COC(=O)Cc3ccc(Cl)cc3Cl)n2)cc1, the activity change, negative = inhibition is reported as -9.05%. In the case of O=C(CSc1nnc(-c2cccnc2)n1CCc1ccccc1)NCc1ccccc1, the activity change, negative = inhibition is reported as -12.6%. CCCCC(=O)Nc1ccc2c(c1)OCCO2 was tested, and the Potency was 25.1 µM (active). For CC(=O)NNC1=Nc2ccccc2N(C)C(C)C1 (stereo not given), the activity change, negative = inhibition was 0.367%. COC(=O)C1=C(C(=O)OC)[C@@H]2N(Cc3ccccc3)c3ccccc3[C@@]23C[C@@H](C(=O)OC)N(S(=O)(=O)c2ccc(C(F)(F)F)cc2)C3=N1 was tested, and the activity change, negative = inhibition was -11.4%. CCCCN1C(=O)c2ccc(C(=O)Nc3ccc(S(=O)(=O)N(C)C)cc3)cc2C1=O gave an activity change, negative = inhibition of -11.6%. FC(F)(F)Oc1ccc(NC(=S)NCc2ccccc2)cc1 was tested, and the activity change, negative = inhibition was -11.2%. CCOC(=O)Cc1csc(SCC(=O)NC(C)C23CC4CC(CC(C4)C2)C3)n1 (stereo not given) was tested, and the activity change, negative = inhibition was -15.9%. Cc1ccc(-n2c(N)c(C(=O)N3CCOCC3)sc2=S)c(C)c1 was tested, and the Potency was 7.94 µM (active). For COc1ccc(/C=C(/NC(=O)c2ccc(C)cc2)c2nc3ccccc3[nH]2)cc1OC, the activity change, negative = inhibition was -24.1%. For COc1ccc(C/C(C)=N/NC(=O)c2ccncc2)cc1, the activity change, negative = inhibition was -13.4%. With C/C(=N\NC(=O)c1ccccc1C)c1ccc(N2CCOCC2)cc1 the activity change, negative = inhibition was -15.3%. COc1ccc(CCNC(=O)CSc2nnc(-c3cccc(F)c3)o2)cc1OC gave an activity change, negative = inhibition of -14.4%. With COc1cc(C(=S)N2CCOCC2)cc(OC)c1OC(=O)c1cc([N+](=O)[O-])cc([N+](=O)[O-])c1 the activity change, negative = inhibition was -12%. COc1ccc(OCc2cccc(C(=O)N3CCCC3)c2)cc1 gave an activity change, negative = inhibition of -28.1%. CCOc1ccc(N2C(=O)CC(N(O)c3ccccc3)C2=O)cc1 (stereo not given) gave an activity change, negative = inhibition of -7.04%. Work on COc1ccc(-n2c(C)csc2=S)cc1 yielded an activity change, negative = inhibition of -9.23%. In the case of CC1CN(S(=O)(=O)c2ccc(C(=O)NN3CCN(C)CC3)cc2)CC(C)O1 (stereo not given), the activity change, negative = inhibition is reported as -9.75%. Cc1ccc(-c2csc(-c3c[nH]c4ccccc34)n2)cc1 showed an activity change, negative = inhibition of -7.14%. In the case of Cc1cccc(N2CCN(C(=O)c3ccccc3NC(=O)C3CCCCC3C(=O)O)CC2)c1 (stereo not given), the activity change, negative = inhibition is reported as -8.91%. For O=C(CSc1ncnc2scc(-c3ccccc3)c12)NCc1ccc2c(c1)OCO2, the activity change, negative = inhibition was -13.5%. CC1=C[C@H]2Cc3cc(C)cc(C)c3S(=O)(=O)[C@@H]2C=C1 gave an activity change, negative = inhibition of -8.5%. Cc1ccc(C2=NN(C(=O)CSc3nc(N)cc(N)n3)C(c3ccco3)C2)cc1 (stereo not given) gave an activity change, negative = inhibition of -20.9%. CSc1ccccc1C(=O)Nc1cccc(C(C)=O)c1 gave an activity change, negative = inhibition of -4.99%. For COc1ccccc1N1CCN(C(=O)c2cc(-c3ccc(Br)cc3)on2)CC1, the activity change, negative = inhibition was -29.1%. In the case of Clc1ccccc1-c1cc(COc2ccc3ccccc3c2)no1, the activity change, negative = inhibition is reported as -25.6%. For CCOc1ccc(-c2n[nH]c(=S)n2/N=C/c2cc3c(cc2[N+](=O)[O-])OCO3)cc1, the Potency was 3.55 µM (active). For COc1ccc(-c2nc(-c3ccccc3)oc2Nc2ccc3ccccc3c2)cc1, the activity change, negative = inhibition was -1.48%. O=[N+]([O-])c1cccc(C2=NCCS2)c1 showed an activity change, negative = inhibition of -12.8%. O=C(Nc1nc(-c2ccc3c(c2)OCO3)cs1)c1ccncc1 was tested, and the activity change, negative = inhibition was -1.69%. For O=C(NC(CC(=O)N1CCN(c2ccccc2)CC1)c1ccccc1)c1ccccc1Cl (stereo not given), the activity change, negative = inhibition was -5.04%. With O=C(COC(=O)c1ccc(Cl)nc1)NCc1ccc2c(c1)OCO2 the activity change, negative = inhibition was -9.81%.
